Test results as given in PubChem BioAssay (Tox21).
Results filed as inconclusive are left out. Activity calls are given as the source filed them. Unless noted, calls follow the shape of the full dose curve.

Tests used:
[1] = Nuclear factor erythroid 2-related factor 2/antioxidant responsive element (Nrf2/ARE) small molecule agonists: qHTS cell viability counter screen in human keratinocytes (AID 1919968; active = well fitted curve in the direction sought with a large enough effect in the repeat runs; an effect the other way counts as inactive or inconclusive; also: nearly all actives have a fitted effect of over 55% in size)
Outline: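 Stably transfected HaCaT (KeratinoSens), 1,500/well. Test agents in DMSO were applied for 23 h, 37 C/5% CO2. CellTiter-Fluor was incubated 1 h before the fluorescence read.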

[2] = Nuclear factor erythroid 2-related factor 2/antioxidant responsive element (Nrf2/ARE) small molecule agonists: luciferase reporter gene qHTS assay in human keratinocytes (AID 1919969); also: nearly all actives have a fitted effect of over 35% in size
[3] = molecular target: Gonadotropin-releasing hormone receptor (Homo sapiens) (UniProt P30968); experiment: Human gonadotropin-releasing hormone receptor (GnRHR) small molecule agonists, calcium flux assay in GnRHR-HEK293 cells (AID 1920063); also: nearly all actives have a fitted effect of over 35% in size
Outline: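 Stable human GnRHR HEK293 line. 18 h plating, then calcium dye for 1 h at 37 C. Agonist-mode compound addition from DMSO stocks; fluorescence monitored 3 min.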

[4] = molecular target: KiSS-1 receptor (Homo sapiens) (UniProt Q969F8); experiment: Human kisspeptin (KISS1R) small molecule agonists, calcium flux assay in KISS1R-HEK293 cells (AID 1920064; active = well fitted curve in the direction sought with a large enough effect in the repeat runs; an effect the other way counts as inactive or inconclusive)
Outline: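 After overnight (18 h) culture at 37 C/5% CO2, human KISS1R-HEK293 cells received calcium dye for 1 h, then test compound; emission at 540 nm (excitation 480 nm) was tracked for 3 min.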

[5] = G protein-coupled receptor (GPCR) small molecule agonists, calcium flux assay: HEK293 wild type cell line counter screen (AID 1920065)
Outline: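 Following 18 h incubation at 37 C/5% CO2, plates got calcium dye for 1 h; compounds, ATP or DMSO were then pinned in and fluorescence followed kinetically (480/540 nm).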

[6] = p53 small molecule agonists, cell-based qHTS assay with human liver microsomes (AID 1963577);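 also: p53 response element beta-lactamase reporter cells with liver microsomes plus NADPH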
Outline: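 Reporter activation was measured by LiveBLAzer fluorescence intensity in p53RE-bla cells, which had been exposed to compounds for 16 h at 37 C alongside 0.5 mg/mL human liver microsomes and 0.5 mg/mL NADPH (final concentrations).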

[7] = p53 small molecule agonists, cell-based qHTS assay with rat liver microsomes: qHTS cell viability counter screen (AID 1963580); also: nearly all actives have a fitted effect of over 45% in size
Outline: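 Luminescent ATP readout (CellTiter-Glo, 30 min at room temperature) reports viability of p53RE-bla HCT-116 cells after 16 h at 37 C with test compounds under metabolic activation by rat liver microsomes and NADPH at 0.5 mg/mL final each.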

[8] = p53 small molecule agonists, cell-based qHTS assay: qHTS cell viability counter screen (AID 1963581); also: nearly all actives have a fitted effect of over 45% in size
Outline: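 qHTS counter screen: 16 h compound exposure at 37 C of p53RE-bla HCT-116 cells (4,000 per well, seeded 5 h prior), cell viability by ATP luminescence.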

[9] = p53 small molecule agonists, cell-based qHTS assay (AID 1963582; active = well fitted activation curve with a large enough effect in the signal ratio in the repeat runs, not every such curve was filed as active; the % refers to the signal ratio)
Outline: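 Measured: fluorescence from cleaved LiveBLAzer substrate. System: p53RE-bla cells, 16 h compound treatment at 37 C, 2 h substrate step at room temperature.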

[10] = molecular target: 5-hydroxytryptamine receptor 2A (Homo sapiens) (UniProt P28223); experiment: 5-hydroxytryptamine receptor 2A (HTR2A) small molecule antagonists, cell-based qHTS assay (AID 1963586); also: nearly all actives have a fitted effect of over 45% in size
Outline: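 CHO cells stably expressing human HTR2A were plated for 18 h at 37 C, then loaded with calcium dye for 1 h. Compounds were preincubated 5 min at room temperature before DOI (4 nM solution) was added. Kinetic fluorescence was read for 3 min.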

[11] = molecular target: 5-hydroxytryptamine receptor 2A (Homo sapiens) (UniProt P28223); experiment: 5-hydroxytryptamine receptor 2A (HTR2A) small molecule agonists, cell-based qHTS assay (AID 1963587); also: nearly all actives have a fitted effect of over 30% in size
Outline: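 HTR2A-CHO cells, plated 18 h at 37 C/5% CO2, dye-loaded 1 h at 37 C; compounds in DMSO added by pin tool (agonist mode). Intracellular calcium flux read as kinetic fluorescence on FDSS over 2 min at 1 s intervals.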

[12] = molecular target: Muscarinic acetylcholine receptor M1 (Homo sapiens) (UniProt P11229); experiment: Cholinergic receptor muscarinic 1 (CHRM1) small molecule antagonists, cell-based qHTS assay (AID 1963588); also: nearly all actives have a fitted effect of over 40% in size
Outline: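 Compounds were tested at 15 concentrations in three independent runs. Dye-loaded CHRM1-CHO cells were exposed 5 min at room temperature before stimulation by acetylcholine added at 50nM. Intracellular calcium was read kinetically on FDSS for 3 min.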

[13] = molecular target: Muscarinic acetylcholine receptor M1 (Homo sapiens) (UniProt P11229); experiment: Cholinergic receptor muscarinic 1 (CHRM1) small molecule agonists, cell-based qHTS assay (AID 1963589); also: nearly all actives have a fitted effect of over 35% in size
Outline: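 Kinetic fluorescence (1 s intervals) of calcium-sensitive dye in human M1 CHO cells after compound addition; cells pre-incubated 18 h at 37 C/5% CO2 and dye-loaded 1 h.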

[14] = cAMP Responsive Elements (CRE) small molecule agonists, cell-based qHTS assay (AID 1963590)
Outline: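 Test agents in DMSO were incubated 3 h at 37 C/5% CO2 with CRE-bla HEK 293T cells seeded 18 h earlier; LiveBLAzer B/G FRET substrate was added and read after 2 h at room temperature.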

[15] = cAMP Responsive Elements (CRE) small molecule antagonists, cell-based qHTS assay (AID 1963591; active = well fitted inhibition curve with a large enough effect in the signal ratio in the repeat runs, not every such curve was filed as active; the % refers to the signal ratio)
Outline: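 Reporter line CRE-bla HEK 293T in dialyzed-FBS DMEM; cells preincubated 18 h, treated 3 h with compound plus NKH477 (0.25 uM final); LiveBLAzer FRET, 2 h RT.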

[16] = molecular target: Beta-2 adrenergic receptor (Homo sapiens) (UniProt P07550); experiment: Adrenergic beta2 receptor (ADRB2) small molecule antagonists, cell-based qHTS assay (AID 1963592); also: series mostly up to about 92 µM; nearly all actives have a fitted effect of over 50% in size
Outline: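 Assay format: CHO-ADRB2 cells, 18-20hr seeding at 37C/5% CO2, then compound plus 1nM isoproterenol agonist mix for 0.5hr RT. Homogeneous time-resolved fluorescence cAMP detection after 1hr, expressed as 665/615 nm ratio.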

[17] = molecular target: D(2) dopamine receptor (Homo sapiens) (UniProt P14416); experiment: Dopamine D2 receptor (DRD2) small molecule agonists, cell-based qHTS assay (AID 1963594); also: nearly all actives have a fitted effect of over 35% in size
Outline: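 HEK293 cells stably expressing DRD2 were cultured 24 h at 37 C, then given Ro20-1724 (0.1 mM final) and compounds for 10 min at room temperature. NKH477 (200nM) was then added for 30 min. cAMP was read by HTRF.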

[18] = molecular target: D(2) dopamine receptor (Homo sapiens) (UniProt P14416); experiment: Dopamine D2 receptor (DRD2) small molecule antagonists, cell-based qHTS assay (AID 1963595; active = well fitted inhibition curve with a large enough effect in the signal ratio in the repeat runs, with a control signal flat; the % refers to the signal ratio)
Outline: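 Antagonism was scored as restored cAMP in HEK293-DRD2 cells. These cells were stimulated with 200 nM NKH477 and 12 nM quinpirole for 30 min at room temperature, in the presence of 0.1 mM Ro20-1724.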

[19] = molecular target: Beta-2 adrenergic receptor (Homo sapiens) (UniProt P07550); experiment: Adrenergic beta2 receptor (ADRB2) small molecule agonists, cell-based qHTS assay (AID 1963593);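 also: CHO cells stably overexpressing human ADRB2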
Outline: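 CHO cells stably over-expressing ADRB2 were plated overnight at 37C, then dosed with compounds plus a stimulation mix containing 100uM IBMX and 25uM Ro-20-1724 for 0.5hr at room temperature. cAMP was measured by HTRF competition, 1hr.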

Measured: Potency

Chain of Muscarinic acetylcholine receptor M1 (Homo sapiens) (P11229 whole entry, looked up): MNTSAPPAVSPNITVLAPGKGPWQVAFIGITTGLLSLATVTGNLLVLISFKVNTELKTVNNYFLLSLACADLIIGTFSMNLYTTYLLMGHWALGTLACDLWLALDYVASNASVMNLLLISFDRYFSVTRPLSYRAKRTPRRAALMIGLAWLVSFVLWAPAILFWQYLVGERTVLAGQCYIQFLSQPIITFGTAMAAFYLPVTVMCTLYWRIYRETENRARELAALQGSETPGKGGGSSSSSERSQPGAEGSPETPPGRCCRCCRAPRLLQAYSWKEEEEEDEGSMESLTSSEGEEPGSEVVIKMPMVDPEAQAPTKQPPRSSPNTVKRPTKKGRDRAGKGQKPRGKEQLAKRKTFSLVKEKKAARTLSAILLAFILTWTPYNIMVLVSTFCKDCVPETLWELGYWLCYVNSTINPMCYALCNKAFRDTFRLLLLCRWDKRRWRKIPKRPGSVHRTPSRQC
Chain of KiSS-1 receptor (Homo sapiens) (Q969F8 whole entry, looked up): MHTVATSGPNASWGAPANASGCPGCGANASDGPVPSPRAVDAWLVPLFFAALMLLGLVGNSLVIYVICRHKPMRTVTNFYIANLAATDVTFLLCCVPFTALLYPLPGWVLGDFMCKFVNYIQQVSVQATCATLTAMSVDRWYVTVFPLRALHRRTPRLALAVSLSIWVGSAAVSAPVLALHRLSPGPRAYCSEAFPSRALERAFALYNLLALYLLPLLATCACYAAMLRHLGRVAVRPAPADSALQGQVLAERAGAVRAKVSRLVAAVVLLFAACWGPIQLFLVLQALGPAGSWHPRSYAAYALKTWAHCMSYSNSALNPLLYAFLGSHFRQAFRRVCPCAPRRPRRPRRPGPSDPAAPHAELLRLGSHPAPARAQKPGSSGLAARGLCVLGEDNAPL
Chain of D(2) dopamine receptor (Homo sapiens) (P14416 whole entry, looked up): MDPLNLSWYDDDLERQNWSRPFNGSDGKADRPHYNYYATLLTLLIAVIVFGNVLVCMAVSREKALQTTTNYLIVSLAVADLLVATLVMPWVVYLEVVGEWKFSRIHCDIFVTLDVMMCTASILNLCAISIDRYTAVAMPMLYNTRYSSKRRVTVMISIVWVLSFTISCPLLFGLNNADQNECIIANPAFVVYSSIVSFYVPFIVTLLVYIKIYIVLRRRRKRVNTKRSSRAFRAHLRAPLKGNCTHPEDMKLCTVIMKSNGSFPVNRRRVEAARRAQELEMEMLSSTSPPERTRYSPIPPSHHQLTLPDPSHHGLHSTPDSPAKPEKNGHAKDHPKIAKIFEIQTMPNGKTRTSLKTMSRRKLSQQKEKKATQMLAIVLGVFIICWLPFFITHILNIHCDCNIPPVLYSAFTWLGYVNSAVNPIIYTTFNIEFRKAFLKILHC
Chain of 5-hydroxytryptamine receptor 2A (Homo sapiens) (P28223 whole entry, looked up): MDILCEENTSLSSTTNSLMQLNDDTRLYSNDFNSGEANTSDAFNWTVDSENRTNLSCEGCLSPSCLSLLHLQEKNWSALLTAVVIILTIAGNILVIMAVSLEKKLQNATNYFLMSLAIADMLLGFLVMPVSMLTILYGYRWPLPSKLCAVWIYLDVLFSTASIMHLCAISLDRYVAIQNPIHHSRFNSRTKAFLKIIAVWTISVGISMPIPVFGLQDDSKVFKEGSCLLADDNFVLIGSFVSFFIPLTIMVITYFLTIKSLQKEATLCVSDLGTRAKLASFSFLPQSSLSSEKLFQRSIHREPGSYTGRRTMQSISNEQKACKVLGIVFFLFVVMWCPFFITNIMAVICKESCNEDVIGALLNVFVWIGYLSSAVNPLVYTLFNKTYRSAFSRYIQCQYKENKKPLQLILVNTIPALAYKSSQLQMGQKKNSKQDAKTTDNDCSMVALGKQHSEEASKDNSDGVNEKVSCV
Chain of Beta-2 adrenergic receptor (Homo sapiens) (P07550 whole entry, looked up): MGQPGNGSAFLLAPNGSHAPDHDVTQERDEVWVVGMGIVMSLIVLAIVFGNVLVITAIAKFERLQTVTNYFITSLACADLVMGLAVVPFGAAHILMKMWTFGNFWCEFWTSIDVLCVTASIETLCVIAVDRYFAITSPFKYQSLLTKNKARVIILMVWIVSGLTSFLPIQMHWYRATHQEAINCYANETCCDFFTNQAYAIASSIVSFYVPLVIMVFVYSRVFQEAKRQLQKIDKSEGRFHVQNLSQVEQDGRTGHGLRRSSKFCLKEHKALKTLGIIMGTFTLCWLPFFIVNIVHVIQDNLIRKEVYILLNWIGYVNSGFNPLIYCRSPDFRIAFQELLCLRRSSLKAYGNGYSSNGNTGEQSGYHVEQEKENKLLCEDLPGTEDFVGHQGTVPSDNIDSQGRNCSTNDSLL
Chain of Gonadotropin-releasing hormone receptor (Homo sapiens) (P30968 whole entry, looked up): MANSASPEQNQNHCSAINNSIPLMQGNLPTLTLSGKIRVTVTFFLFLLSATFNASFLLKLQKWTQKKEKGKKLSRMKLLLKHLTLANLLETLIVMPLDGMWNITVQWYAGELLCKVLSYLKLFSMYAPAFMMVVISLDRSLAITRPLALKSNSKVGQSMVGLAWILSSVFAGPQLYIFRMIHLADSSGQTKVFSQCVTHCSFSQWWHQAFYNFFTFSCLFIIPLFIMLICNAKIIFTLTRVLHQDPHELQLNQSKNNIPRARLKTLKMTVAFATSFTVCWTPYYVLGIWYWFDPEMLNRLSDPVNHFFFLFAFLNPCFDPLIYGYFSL

C[N+](C)(C)CCCCCCCCCC[N+](C)(C)C
not listed: [19]
inactive: all other assays above

CC1(C)S[C@@H]2[C@H](NC(=O)C(c3ccccc3)S(=O)(=O)O)C(=O)N2[C@H]1C(=O)O (stereo partly specified)
not listed: [11] | [15]
inactive: all other assays above

NC(=O)c1ccncc1
not listed: [19]
inactive: all other assays above

COc1ccc(/C(C)=C/C(=O)O)c(OC)c1
not listed: [15] | [19]
inactive: all other assays above

N#Cc1ccc(C(=O)O)cc1
not listed: [11] | [15] | [19]
inactive: all other assays above

CCCCOC(=O)C(C)CC (stereo unspecified)
not listed: [17] | [19]
inactive: all other assays above

NS(=O)(=O)c1ccc(Cl)c(S(N)(=O)=O)c1
not listed: [15] | [17]
inactive: all other assays above

CCOC(=O)Cc1cccc2ccccc12
not listed: [14] | [15] | [16]
inactive: all other assays above
